Screens deposited in PubChem by Broad Institute.
Many of the other results were omitted from the sample, so hits are more common in it than they were.
IDE exosite inh – exo-site inhibitors of human IDE, primary screen, biochemical, fluorescence anisotropy, probe displacement | Insulin-degrading enzyme (Homo sapiens), P14735 | purified IDE, FL-6b probe fluorescence polarization; active compounds read low | z-score at 20 µM | 6.3% of 17,000 active;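 active = z-score of -3 or lower, meaning strong loss of probe binding signal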;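 note: His-tagged human IDE residues 42-1019 made in E. coli with 30 nM FL-6b probe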
Target sequence (P14735 42-1019 limits assumed): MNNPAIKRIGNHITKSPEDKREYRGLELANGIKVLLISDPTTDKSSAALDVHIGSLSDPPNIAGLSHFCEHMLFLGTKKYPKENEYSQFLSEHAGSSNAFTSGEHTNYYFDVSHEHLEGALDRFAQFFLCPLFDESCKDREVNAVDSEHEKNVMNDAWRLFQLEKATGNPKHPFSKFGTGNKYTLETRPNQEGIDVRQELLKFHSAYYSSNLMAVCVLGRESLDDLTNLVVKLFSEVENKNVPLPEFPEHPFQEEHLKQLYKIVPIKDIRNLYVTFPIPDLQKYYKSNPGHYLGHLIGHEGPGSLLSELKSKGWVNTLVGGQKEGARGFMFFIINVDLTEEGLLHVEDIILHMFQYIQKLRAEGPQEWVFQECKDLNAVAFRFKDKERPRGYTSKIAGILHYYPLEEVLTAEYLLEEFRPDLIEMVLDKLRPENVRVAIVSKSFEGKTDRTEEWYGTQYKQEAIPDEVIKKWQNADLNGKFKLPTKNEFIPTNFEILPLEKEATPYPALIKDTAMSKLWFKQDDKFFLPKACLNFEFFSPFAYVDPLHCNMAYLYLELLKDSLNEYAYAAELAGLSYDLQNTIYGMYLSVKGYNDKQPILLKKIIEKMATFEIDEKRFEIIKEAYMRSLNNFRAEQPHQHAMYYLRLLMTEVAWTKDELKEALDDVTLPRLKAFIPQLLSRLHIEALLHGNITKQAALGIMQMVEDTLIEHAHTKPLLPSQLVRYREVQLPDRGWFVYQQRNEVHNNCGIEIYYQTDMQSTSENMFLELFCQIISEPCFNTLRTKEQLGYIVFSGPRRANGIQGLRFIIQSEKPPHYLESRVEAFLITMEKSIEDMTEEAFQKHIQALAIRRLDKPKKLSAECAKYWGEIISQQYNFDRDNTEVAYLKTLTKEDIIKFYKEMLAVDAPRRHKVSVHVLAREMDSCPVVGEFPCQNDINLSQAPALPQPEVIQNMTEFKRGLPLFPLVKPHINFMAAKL
* marks the source's active call; other numbers are inactive results.

SMILES	IDE exosite inh
C/C=C/c1ccc([C@@H]2[C@@H](CO)N3CCCCN(C(=O)Cc4ccncc4)C[C@H]23)cc1	1.9
COc1ccc(C#Cc2ccc([C@@H]3[C@@H](CO)N4CCCCN(C(=O)Cc5ccncc5)C[C@@H]34)cc2)cc1	0.35
COc1ccc(C#Cc2ccc([C@H]3[C@@H](CO)N4CCCCN(C(=O)Cc5cccnc5)C[C@H]34)cc2)cc1	-1.3
O=C(Cc1ccncc1)N1CCCCN2[C@H](CO)[C@H](c3ccc(C#CC4(O)CCCC4)cc3)[C@@H]2C1	1.5
C[C@H](CO)N1C[C@H](C)[C@H](CN(C)C(=O)Oc2ccc3ccccc3c2)OCc2cn(nn2)CCCC1=O	0.073
Cc1ccccc1-c1ccc([C@@H]2[C@H](CO)N3CCCCN(C(=O)Cc4ccccn4)C[C@@H]23)cc1	-16*
CCCC#Cc1ccc([C@H]2[C@@H](CO)N3CCCCN(C(=O)Cc4ccccn4)C[C@@H]23)cc1	4
O=C(Cc1ccccn1)N1CCCCN2[C@H](CO)[C@H](c3ccc(Br)cc3)[C@H]2C1	-0.15
O=C(Cc1ccccn1)N1CCCCN2[C@@H](CO)[C@H](c3ccc(-c4ccc(F)cc4)cc3)[C@@H]2C1	2.5
O=C(Cc1ccccn1)N1CCCCN2[C@@H](CO)[C@@H](c3ccc(-c4ccc(F)cc4)cc3)[C@@H]2C1	1.7
C[C@@H]1CN([C@H](C)CO)C(=O)CCCn2nncc2CO[C@H]1CN(C)C(=O)Oc1cccc2ccccc12	0.57
COC(=O)[C@H]1[C@H](CO)[C@H]2Cn3c(ccc(-c4ccc(F)cc4)c3=O)[C@@H]1N2C(=O)c1ccccc1F	-0.42
O=C(Cc1ccccc1)N1CCCCN2[C@H](C1)[C@H](c1ccc(C#Cc3ccccc3)cc1)[C@@H]2CO	-4.3*
C/C=C/c1ccc([C@H]2[C@H]3CN(C(=O)Cc4cccnc4)CCCCN3[C@H]2CO)cc1	1.2
COc1ccc(C#Cc2ccc([C@H]3[C@@H](CO)N4CCCCN(C(=O)Cc5cccnc5)C[C@@H]34)cc2)cc1	-2.3
O=C(Cc1cccnc1)N1CCCCN2[C@H](C1)[C@H](c1ccc(C#CC3CCCC3)cc1)[C@@H]2CO	3.5
COc1ccc(C#Cc2ccc([C@H]3[C@H]4CN(C(=O)Cc5ccncc5)CCCCN4[C@H]3CO)cc2)cc1	-3.5*
O=C(Cc1ccccc1)N1CCCCN2[C@@H](CO)[C@H](c3ccc(-c4ccccc4)cc3)[C@@H]2C1	-0.0073
CCCC#Cc1ccc([C@@H]2[C@H](CO)N3CCCCN(C(=O)Cc4ccccn4)C[C@@H]23)cc1	-2
O=C(Cc1ccccn1)N1CCCCN2[C@H](C1)[C@@H](c1ccc(Br)cc1)[C@@H]2CO	-0.067
O=C(Cc1ccccc1)N1CCCCN2[C@H](C1)[C@@H](c1ccc(-c3ccccc3)cc1)[C@@H]2CO	2.3
COc1ccc(C#Cc2ccc([C@H]3[C@@H](CO)N4CCCCN(C(=O)Cc5ccncc5)C[C@@H]34)cc2)cc1	-4.8*
C/C=C/c1ccc([C@H]2[C@@H](CO)N3CCCCN(C(=O)Cc4cccnc4)C[C@H]23)cc1	-0.57
C[C@H](CO)N1C[C@H](C)[C@H](CN(C)C(=O)Oc2cccc3ccccc23)OCc2cnnn2CCCC1=O	0.47
COc1ccc(-c2ccc([C@H]3[C@@H](CO)N4CCCCN(C(=O)Cc5ccccc5)C[C@H]34)cc2)cc1	0.61
SMILES	IDE exosite inh
CN1c2ccc(Br)cc2[C@H]2NCC[C@H]2[C@H]1CO	2.8
COc1ccc(C#Cc2ccc([C@H]3[C@@H](CO)N4CCCCN(C(=O)Cc5ccncc5)C[C@H]34)cc2)cc1	0.97
Cc1ccccc1-c1ccc([C@H]2[C@@H](CO)N3CCCCN(C(=O)Cc4ccccn4)C[C@H]23)cc1	-14*
O=C(Cc1cccnc1)N1CCCCN2[C@@H](CO)[C@@H](c3ccc(/C=C/c4ccccc4)cc3)[C@@H]2C1	-8.3*
OC[C@H]1[C@@H]2c3ccccc3NC[C@@H]2N1Cc1cccnc1	2.4
COc1ccc(-c2ccc([C@@H]3[C@@H](CO)N4CCCCN(C(=O)Cc5ccccc5)C[C@@H]34)cc2)cc1	3.1
O=C(Cc1ccccn1)N1CCCCN2[C@H](CO)[C@@H](c3ccc(-c4ccccc4F)cc3)[C@@H]2C1	-4.7*
O=C(Cc1ccccn1)N1CCCCN2[C@H](CO)[C@@H](c3ccc(-c4ccccc4)cc3)[C@@H]2C1	-2.4
N#Cc1cccc(-c2ccc([C@@H]3[C@@H](CO)N4CCCCN(C(=O)Cc5ccncc5)C[C@H]34)cc2)c1	2.4
O=C(Cc1ccccn1)N1CCCCN2[C@H](CO)[C@H](c3ccc(-c4ccccc4F)cc3)[C@@H]2C1	-4.2*
N#Cc1cccc(-c2ccc([C@@H]3[C@@H](CO)N4CCCCN(C(=O)Cc5cccnc5)C[C@H]34)cc2)c1	1.1
COc1ccc(C#Cc2ccc([C@@H]3[C@H]4CN(C(=O)Cc5ccncc5)CCCCN4[C@H]3CO)cc2)cc1	-0.35
COc1ccc(C#Cc2ccc([C@H]3[C@H]4CN(C(=O)Cc5cccnc5)CCCCN4[C@H]3CO)cc2)cc1	-4*
O=C(Cc1ccccn1)N1CCCCN2[C@H](C1)[C@H](c1ccc(-c3ccc(F)cc3)cc1)[C@@H]2CO	1.3
O=C(Cc1cccnc1)N1CCCCN2[C@@H](CO)[C@H](c3ccc(C#CC4(O)CCCC4)cc3)[C@@H]2C1	1.4
COc1ccc(C#Cc2ccc([C@@H]3[C@@H](CO)N4CCCCN(C(=O)Cc5cccnc5)C[C@@H]34)cc2)cc1	2.7
CC(C)CC#Cc1ccc([C@H]2[C@@H](CO)N3CCCCN(C(=O)Cc4ccccn4)C[C@H]23)cc1	2.8
O=C(O)C[C@@H]1CC[C@H]2NC[C@@H](O)COC[C@@H]2O1	0.58
O=C(Cc1cccnc1)N1CCCCN2[C@H](C1)[C@@H](c1ccc(/C=C/c3ccccc3)cc1)[C@@H]2CO	-9.2*
C/C=C/c1ccc([C@H]2[C@H](CO)N3CCCCN(C(=O)Cc4cccnc4)C[C@@H]23)cc1	-1.1
O=C(Cc1ccccn1)N1CCCCN2[C@@H](CO)[C@H](c3ccc(Br)cc3)[C@@H]2C1	-0.37
C/C=C/c1ccc(C2[C@@H]3CN(C(C)=O)C[C@H]2N3)cc1 (stereo partly specified)	2.4
O=C(Cc1cccnc1)N1CCCCN2[C@@H](CO)[C@@H](c3ccc(C#CC4CCCC4)cc3)[C@@H]2C1	0.5
CN1[C@H](CO)[C@H]2c3ccccc3NC[C@H]21	4
COc1ccc(-c2ccc([C@@H]3[C@H](CO)N4CCCCN(C(=O)Cc5ccncc5)C[C@@H]34)cc2)cc1	-2.3
O=C(Cc1ccccn1)N1CCCCN2[C@H](CO)[C@H](c3ccc(C#Cc4ccccc4)cc3)[C@@H]2C1	-5.2*
O=C(O)[C@H]1[C@H](CO)[C@H]2Cn3c(ccc(-c4cccnc4)c3=O)[C@@H]1N2C(=O)Nc1cc(F)ccc1F	1
COc1ccc(C#Cc2ccc([C@@H]3[C@@H](CO)N4CCCCN(C(=O)Cc5ccccc5)C[C@@H]34)cc2)cc1	1.5
O=C(Cc1ccccc1)N1CCCCN2[C@H](C1)[C@@H](c1ccc(C#Cc3ccccc3)cc1)[C@@H]2CO	-2.6
O=C(Cc1ccccn1)N1CCCCN2[C@H](C1)[C@@H](c1ccc(-c3ccc(F)cc3)cc1)[C@@H]2CO	4.4
